Measurements from PubChem BioAssay (NCI).
About 83,000 compounds went through this panel and 20% of them were active in at least one assay; those are over-represented in the sample as a whole.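 Treatment: one concentration, 48 hours, 96-well format. Scoring: percent growth, with anything below 10 considered active.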 A number with no mark means an inactive call. Active and inactive are the calls of the source.

What follows are compounds tested on TK-10 renal (assay: NCI-60 one-dose screen, 48 h (100 = growth as untreated, 0 = no growth, -100 = all killed)). Conditions: 10 µM.

| Structure (SMILES) | growth |
| --- | --- |
| N#Cc1c(NC(=O)c2ccc(C(O)(C(F)(F)F)C(F)(F)F)cc2)sc2c1CCC(=O)C2 | 2.24% (active) |
| Cn1cc(-c2cc(N)n3nc(-c4c[nH]c5ccc(Br)cc45)cc3n2)c2cc(Br)cnc21 | -81.9% (active) |
| COc1cc2c(cc1OC)CN(CCCCOc1cc(O)c3c(=O)cc(-c4ccccc4)oc3c1)CC2 | 117% |
| N#Cc1c(NC(=O)c2ccc(C(F)(F)F)cc2C(F)(F)F)sc2c1CCC(=O)C2 | -27.8% (active) |
| O=C1Nc2ccc(Cl)cc2/C1=C/c1cccc(OCc2ccccc2)c1 | 77.2% |
| O=c1cc(-c2ccccc2)oc2cc(OCCCCNCc3ccccc3)cc(O)c12 | 78.9% |
| CC1=N/C(=C\c2ccc(N(C)C)cc2)C(=O)N1CCc1ccc(S(N)(=O)=O)cc1 | 110% |
| CC(=O)OC[C@@]1(C)C2CC[C@]3(C)C(CC=C4C5CC(C)(C)CC[C@]5(C(=O)Nc5ccccc5)CC[C@]43C)[C@@]2(C)C[C@@H](OC(C)=O)[C@@H]1OC(C)=O (stereo partly drawn) | 53.1% |
| Cc1ccc(-c2cc(-c3cc4ccccc4nc3Cl)[nH]c(=S)n2)cc1 | 107% |
| O=c1cc(-c2ccccc2)oc2cc(OCCCNCc3ccccc3)cc(O)c12 | 37.3% |
| COc1ccc(C(=O)Nc2sc3c(c2C#N)CCC(=O)C3)cc1C(F)(F)F | 15.1% |
| Cc1cc(C)cc(Oc2cccc(-c3c(C)nnn3C3CCN(CCN(C)C)CC3)n2)c1 | 21.1% |
| Nc1nnc(-c2c[nH]c3ccc(F)cc23)c(-c2c[nH]c3ncccc23)n1 | 82.9% |
